# Only a selection was taken, and hits are over-represented in it overall.
# DT40 TDP1 CPT = DT40-hTDP1 cell growth loss with CPT. Potency, µM (titrated, usually from 46.2 µM), for the others: at the highest dose activity change, negative = growth inhibition, usual class: inhibitors. chicken DT40 Tdp1-/-;hTDP1 cells + 20 nM CPT, ATP luminescence, 48 h. 420,000 tested, 12% active; also: potency is read from the fitted curve at half-maximal effect; nearly all actives have a fitted effect of over 55% in size
#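 Cell growth measured by CellTiter-Glo luminescence after a minimum 48 h, 37 C compound exposure with 20 nM CPT in Tdp1-knockout DT40 cells stably expressing hTDP1, seeded 400/well; qHTS titration format.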
# HT1080 IDH1KD tx = toxicity to HT-1080 IDH1 knockdown cells (counter line); Potency, µM (doses to about 46.1 µM), for the others: at the highest dose activity, negative = toxicity, hits mostly cytotoxic; AID 686971; 360,000 tested, 2% active; HT-1080 IDH1 knockdown viability, ATP luminescence, 48 h;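 also: potency is read from the fitted curve at half-maximal effect; 0% = DMSO wells and -100% = cell-free medium wells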
#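 Using the IDH1-knockdown HT-1080 line run in the same batch and compound series as the NT line, viability after 48 h at 37 °C was determined by CellTiter-Glo luminescence and expressed as % activity.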
# TDP1 cell noCPT = qHTS for Inhibitors of human tyrosyl-DNA phosphodiesterase 1 (TDP1): qHTS in cells in absence of CPT; DT40 Tdp1-/- hTDP1 cells, no CPT, ATP luminescence, 48 h; 420,000 tested, 15% active; Potency, µM (doses to about 46.2 µM), inactives show top-dose activity change, negative = growth inhibition, usual class: inhibitors; also: potency is read from the fitted curve at half-maximal effect; nearly all actives have a fitted effect of over 55% in size
#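 Growth kinetics read by CellTiter-Glo luminescence after ≥48 hr at 37 °C. Cells: DT40 Tdp1-/- stably carrying human TDP1, 400 per well, compound exposure in the absence of CPT (DMSO vehicle).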
# HT1080NT lethal = kills 2HG-producing HT-1080-NT fibrosarcoma cells; HT-1080-NT fibrosarcoma viability, CellTiter-Glo ATP luminescence, 48 h; Potency, µM (highest dose often 46.1 µM), inactives show at the top dose activity, negative = less viability, hits mostly cytotoxic; 360,000 tested, 1.6% active;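 also: NT is the 2HG producing partner of a matched IDH1 knockdown line; potency is read from the fitted curve at half-maximal effect; 0% = DMSO-treated cells and -100% = media-only wells without cells; nearly all actives have a fitted effect of over 55% in size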
#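 Fibrosarcoma NT cells, 750 per well in 5% FBS RPMI, were exposed to compound for 48 hours. Viability: CellTiter-Glo luminescence.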
# ALOX12 inh = blocks human arachidonate 12S-lipoxygenase; Potency, µM (series often up to 108 µM), without a hit: at the highest dose activity change, negative = inhibition, most hits filed as inhibitors; AID 1671190; purified 12hLO, xylenol orange hydroperoxide absorbance; 580,000 tested, 1.1% active; P18054; also: potency is read from the fitted curve at half-maximal effect
# Target sequence (P18054 whole entry, looked up): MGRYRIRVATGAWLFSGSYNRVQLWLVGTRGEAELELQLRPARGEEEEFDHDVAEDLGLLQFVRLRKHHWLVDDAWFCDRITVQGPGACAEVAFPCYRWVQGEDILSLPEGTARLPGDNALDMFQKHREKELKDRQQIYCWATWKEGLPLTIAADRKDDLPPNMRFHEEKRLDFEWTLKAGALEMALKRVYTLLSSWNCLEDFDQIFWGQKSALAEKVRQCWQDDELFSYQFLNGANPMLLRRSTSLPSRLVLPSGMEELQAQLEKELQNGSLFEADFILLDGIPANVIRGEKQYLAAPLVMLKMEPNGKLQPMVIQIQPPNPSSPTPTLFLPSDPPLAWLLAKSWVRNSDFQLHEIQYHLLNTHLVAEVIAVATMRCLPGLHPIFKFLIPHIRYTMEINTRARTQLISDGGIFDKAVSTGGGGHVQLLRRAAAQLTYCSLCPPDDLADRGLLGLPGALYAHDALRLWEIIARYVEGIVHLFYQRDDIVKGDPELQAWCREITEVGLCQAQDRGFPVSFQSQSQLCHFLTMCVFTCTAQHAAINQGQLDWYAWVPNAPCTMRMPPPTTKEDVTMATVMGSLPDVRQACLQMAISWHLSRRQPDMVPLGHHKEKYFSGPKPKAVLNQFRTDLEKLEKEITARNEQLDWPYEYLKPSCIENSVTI
#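 Purified human 12hLO (150 nM final) in 25 mM Hepes, 0.01% Triton X-100, pH 7.0 was preincubated 15 min at room temperature with compound. Then 40 uM arachidonic acid was added, 30 min. Hydroperoxide was read by Fe-XO absorbance ratio 573/405 nm.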
# IL1B secr inh = inhibitors of inflammasome signaling (IL-1 beta secretion); activity change, % at 57.5 µM; AID 743279; THP-1 LPS/ATP IL-1B secretion, AlphaLISA, 16 h; hits give low values; 360,000 tested, 4.7% active; in the data active = activity change below about -50%; inconclusive = mostly about -30% to -49%
#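 THP-1 cells pretreated 1 hr with compounds (up to 57.5 uM final), then stimulated with LPS (250 ng/mL final) plus ATP (1.25 mM final); secreted IL-1B measured by AlphaLISA after 16 hr, decreased signal indicating inhibition.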
# The depositor's hits bear a star; ? = inconclusive; / = no result shown; ! = not confirmed by another sample; [ ] = another dose, or the depositor's remark. Unless noted, calls follow the shape of the dose curve; as a rule, active = well fitted curve in the direction sought with a large enough effect; inconclusive = small, poorly fitted or top-dose-only effect, or another doubt; inactive = no such curve, though single readings can be large; an effect the other way counts as inactive or inconclusive. Unless noted, % is scaled to controls: 0 for no effect and ±100 for the full control effect.
SMILES,DT40 TDP1 CPT,HT1080 IDH1KD tx,TDP1 cell noCPT,HT1080NT lethal,ALOX12 inh,IL1B secr inh
Cc1noc(-c2ccc(OCc3ccccc3F)cc2O)c1-c1ccccc1,/,/,/,/,6%,/
CCCCCn1c(SCC(N)=O)nc2c1c(=O)[nH]c(=O)n2C,/,/,/,/,36%,/
COc1ccc(S(=O)(=O)N2CCOCC2)cc1NC(=O)/C=C/c1ccc(F)cc1,7%,3%,-6%,9%,16%,-29
O=C(c1cc(-c2ccccc2)n[nH]1)N1CCN(S(=O)(=O)c2ccccc2)CC1,?,8%,?,4%,431%,-29
COc1ccc(S(=O)(=O)N2CCCC(C(=O)N3CCN(C)CC3)C2)cc1Cl (stereo not drawn),-18%,4%,-22%,-1%,-4%,-6
COc1ccc(S(=O)(=O)c2c(Nc3ccccc3F)sc(C(=O)c3cccc(OC)c3)c2N)cc1,5.2µM*,/,6.5µM*,/,-10%,/
Cc1ccc2oc(-c3cccc(NC(=O)c4ccc(N5CCC(C)CC5)c([N+](=O)[O-])c4)c3)nc2c1,18µM*,/,7.3µM*,/,?,/
Cc1ccc2nc(N(CCN3CCOCC3)C(=O)CCS(=O)(=O)c3ccccc3)sc2c1,12µM*,-1%,12µM*,-1%,?,?
CCN(CC)S(=O)(=O)c1cccc(NS(=O)(=O)c2cccs2)c1,/,/,/,/,1%,/
Cn1c(SCC(=O)N2CCCCC2)nc2ccsc2c1=O,/,/,/,/,-16%,/
CCOC(=O)c1[nH]c2ccc(OC)cc2c1NC(=O)c1cccc(OC)c1,23µM*,-2%,?,-1%,-29%,-16
Cc1ccc(NC(=O)N2CCN(S(C)(=O)=O)CC2)c(C)c1,/,/,/,/,3%,/
O=C(N[C@H]1CO[C@H]2[C@@H]1OC[C@@H]2n1nnnc1-c1ccc2c(c1)OCO2)c1ccccc1,/,/,/,/,19%[176 µM],/
Nc1nc(=O)n([C@H]2CSC(CO)O2)cc1F (stereo partly drawn),/,/,/,/,-3%[57.4 µM],/
Cc1c(C)n(Cc2ccccc2)c2ccc(C(=O)NCc3ccc(OC(C)C)cc3)cc12,16µM*,/,12µM*,/,-21%,/
CC(C)=CCC/C(C)=C/CC/C(C)=C/CC/C(C)=C/CC1=C(C)C(=O)c2ccccc2C1=O,27µM*!,-20%,24µM*,-6%,?,0
Cn1c(C(=O)N2CCCC(C(=O)NCc3ccc4c(c3)OCO4)C2)cc2sccc21 (stereo not drawn),?,0%,23µM*,16%,-6%,3
CCc1ccc(C2c3[nH]c4ccccc4c3CCN2C(=O)CNC(N)=O)cc1 (stereo not drawn),-14%,-19%,-7%,-9%,-21%,-57*
CNC(=O)C(C)SCc1ccc(Br)cc1 (stereo not drawn),/,/,/,/,-6%,/
O=C(NCc1ccc2c(c1)OCO2)c1cccc([N+](=O)[O-])c1,-4%,0%,-8%,3%,-7%,-2
CCCN1CCN(c2ncnc3sc(C(=O)Nc4ccc(OC(F)(F)F)cc4)c(C)c23)CC1,?,/,21µM*,/,?,/
COc1ccc2c(c1)c(CN1CCOCCNC(=O)CC1)cn2C,/,/,/,/,85%,/
CS(=O)(=O)N1CCCCC1c1cc(C(=O)Nc2ccccc2)no1 (stereo not drawn),-5%,-3%,0%,-3%,2%,-19
COCCSc1ccccc1C(=O)Nc1ccc(Br)cc1,?,-1%,?,5%,35µM*,-8
O=S(=O)(Nc1ccc2c(c1)OCCO2)c1ccc(F)c(F)c1,-19%,-7%,?,2%,19%,14
Cc1c(Cl)cccc1N(CC(=O)NCCN1CCOCC1)S(=O)(=O)c1ccccc1,/,/,/,/,8%,/
CCCCC(=O)NC1CCN(c2cnn(Cc3ccccc3)c(=O)c2)CC1,/,/,/,/,20%,/
Cc1cc(C(c2nnnn2Cc2ccccc2)N2CCOCC2)c(C)n1-c1ccc2c(c1)OCO2 (stereo not drawn),?,10µM*,16µM*,?,/,-97*
CN(CC(=O)Nc1ccc(OC(F)(F)F)cc1)C(=O)c1ccccc1SCC(=O)N1CCCC1,23µM*,-1%,?,2%,0%,-7

# Assay outcomes (PubChem BioAssay)
